This is one part of a sample in which hits are shown more often than they occur.
Tb PYK inh – blocks Trypanosoma brucei pyruvate kinase; 410,000 compounds, 0.12% hits; Q57TT1; TbPYK enzyme, Kinase-Glo Plus ATP luminescence, 45 min; Potency, µM (titrated, usually from 76.8 µM), without a hit: at the top dose activity, negative = inhibition, usual class: inhibitors; further: potency means the concentration at half of the fitted maximal effect; on the % scale 0 is the no-effect control and ±100 the full control effect; nearly all actives have a fitted effect of over 50% in size
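Activity of T. brucei pyruvate kinase was followed by Kinase-Glo Plus luminescence after the enzyme reacted 45 min at room temperature with 130 uM ADP (final) and substrate. Test compounds were added before ADP at multiple concentrations.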
CHX counter – counter-screen hit for Shiga toxin inhibitors, cycloheximide | cell reporter, cycloheximide protein synthesis inhibition counterscreen | AID 2314 | 300,000 compounds, 12% hits | max response, %; in the data active means max response mostly above about 13%, no sharp cut-off; inactive means mostly below about 14%; further: read at 38.3 µM for the half of the compounds with a filed dose; 0% is about no effect
Shiga toxin inh – Shiga toxin inhibition; inhibition, % at 38.7 µM; 290,000 compounds, 9.2% hits; AID 2315; Vero cells, Shiga toxin protein synthesis inhibition reporter; in the data active means inhibition mostly above about 28%, no sharp cut-off; inactive means mostly below about 43%; further: 0% is about no effect
Giardia FBPA inh-1 – blocks Giardia fructose-bisphosphate aldolase activity. A8B2U2. purified Giardia FBPA. Potency, µM (titrated, usually from 59.6 µM), for the others: top-dose activity, negative = inhibition, most hits filed as inhibitors. 290,000 compounds, 0.71% hits. AID 2451; further: potency means the concentration at half of the fitted maximal effect; on the % scale 0 is the no-effect control and ±100 the full control effect; nearly all actives have a fitted effect of over 55% in size
Target sequence (A8B2U2 whole entry, looked up): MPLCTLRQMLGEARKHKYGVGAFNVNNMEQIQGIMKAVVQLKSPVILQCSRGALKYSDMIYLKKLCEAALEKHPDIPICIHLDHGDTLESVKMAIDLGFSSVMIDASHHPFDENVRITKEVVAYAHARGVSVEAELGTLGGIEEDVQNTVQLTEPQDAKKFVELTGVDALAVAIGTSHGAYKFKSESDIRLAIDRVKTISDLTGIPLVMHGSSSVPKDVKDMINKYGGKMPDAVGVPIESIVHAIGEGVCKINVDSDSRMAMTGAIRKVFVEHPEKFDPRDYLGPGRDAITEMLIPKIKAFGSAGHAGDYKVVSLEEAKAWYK
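40 nM FBPA preincubated 10 min at RT with compound (up to 57.5 uM final), then substrate plus GAPDH/TPI/NAD/arsenate coupling and diaphorase/resazurin added. Fluorescence read after 20 min at RT, 525/598 nm.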
RE007 growth inh – less growth of the S. pombe RE007 Vpr strain; S. pombe RE007 Vpr strain, BacTiter-Glo ATP luminescence, 24 h; Potency, µM (highest dose often 92.2 µM), for the others: at the highest dose activity change, negative = less growth, hits mostly inhibitors; 360,000 compounds, 0.21% hits; active means well fitted falling curve with a large enough effect; inconclusive means small, poorly fitted or top-dose-only effect; inactive means no such curve, though single readings can be large or run the other way; further: potency means the concentration at half of the fitted maximal effect; on the % scale 0 is the no-effect control and ±100 the full control effect; nearly all actives have a fitted effect of over 50% in size
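Fission yeast RE007 carrying one integrated HIV-1 vpr copy, seeded at OD 0.01 in PMG+AL medium with 23 nL pinned compound. Grown 24 h at 30 degrees; viability read by BacTiter-Glo luminescence after 5 min.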
LmPK inh – inhibitors of Leishmania mexicana pyruvate kinase; purified LmPK, Kinase-Glo ATP luminescence, 1 h; Potency, µM (doses to about 57.5 µM), for the others: top-dose activity change, negative = inhibition, most hits filed as inhibitors; 290,000 compounds, 0.37% hits; further: potency means the concentration at half of the fitted maximal effect; on the % scale 0 is the no-effect control and ±100 the full control effect
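0.1 nM LmPK, 0.5 mM PEP, 0.1 mM ADP; 50 mM imidazole pH 7.2, 7 mM MgCl2, 50 mM KCl; 1 h RT. Kinase-Glo luminescence readout, normalized to no-enzyme (full inhibition) and uninhibited wells.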
Giardia growth – blocks growth of Giardia lamblia trophozoites; shares compounds with Giardia FBPA inh-1; Giardia lamblia trophozoite growth inhibition; Potency, µM (doses to about 57.5 µM), inactives show at the top dose activity change, negative = inhibition, actives largely listed as inhibitors; 1,500 compounds, 5% hits; AID 2785;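 further: potency means the concentration at half of the fitted maximal effect; trophozoites exposed to compound for 48 h at 37 °C; on the % scale 0 is the no-effect control and ±100 the full control effect; nearly all actives have a fitted effect of over 70% in size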
Mammal cell tox – counter-screen for Giardia aldolase inhibitors: mammalian cell toxicity | 1,500 compounds, 4% hits | AID 2786 | shares compounds with Giardia FBPA inh-1 | Potency, µM (doses to about 57.5 µM), without a hit: at the highest dose viability change, negative = toxicity, usual class: inhibitors | mammalian cell viability counter-screen, qHTS;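 further: Chinese hamster ovary cells used as mammalian cytotoxicity surrogate; viability measured as cellular ATP by luminescence; potency means the concentration at half of the fitted maximal effect; compound exposure lasted 48 h before reading; on the % scale 0 is the no-effect control and ±100 the full control effect; nearly all actives have a fitted effect of over 60% in size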
Giardia FBPA inh-2 – confirmation of Giardia fructose-bisphosphate aldolase inhibitors | shares compounds with Giardia FBPA inh-1 | purified Giardia aldolase enzyme activity, qHTS | Potency, µM (highest dose often 57.5 µM), for the others: at the highest dose activity change, negative = inhibition, actives largely listed as inhibitors | 1,500 compounds, 5% hits | AID 2787; further: potency means the concentration at half of the fitted maximal effect; on the % scale 0 is the no-effect control and ±100 the full control effect; nearly all actives have a fitted effect of over 45% in size
Rabbit aldolase – blocks rabbit muscle aldolase in Giardia aldolase selectivity test; Potency, µM (doses to about 57.5 µM), inactives show at the highest dose activity, negative = inhibition, most hits filed as inhibitors; Rabbit muscle FBPA enzyme inhibition, selectivity counter-screen; 1,500 compounds, 4% hits; AID 2794; shares compounds with Giardia FBPA inh-1; further: potency means the concentration at half of the fitted maximal effect; on the % scale 0 is the no-effect control and ±100 the full control effect; nearly all actives have a fitted effect of over 60% in size
Target sequence (P00883 whole entry, looked up): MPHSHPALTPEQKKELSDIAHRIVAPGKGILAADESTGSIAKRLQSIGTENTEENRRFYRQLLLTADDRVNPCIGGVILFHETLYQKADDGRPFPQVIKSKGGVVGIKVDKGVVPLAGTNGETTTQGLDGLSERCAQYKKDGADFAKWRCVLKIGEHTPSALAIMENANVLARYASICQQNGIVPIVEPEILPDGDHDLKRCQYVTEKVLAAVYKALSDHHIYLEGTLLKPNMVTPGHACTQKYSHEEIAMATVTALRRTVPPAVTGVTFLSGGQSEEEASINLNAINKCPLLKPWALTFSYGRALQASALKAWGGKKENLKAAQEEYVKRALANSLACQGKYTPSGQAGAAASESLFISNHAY
GAPDH counter – counter-screen for Giardia aldolase inhibitors: GAPDH coupling enzyme; shares compounds with Giardia FBPA inh-1; GAPDH coupling enzyme counterscreen, biochemical, qHTS; Potency, µM (doses to about 57.5 µM), inactives show top-dose activity change, negative = inhibition, hits mostly inhibitors; 1,500 compounds, 6% hits; further: potency means the concentration at half of the fitted maximal effect; on the % scale 0 is the no-effect control and ±100 the full control effect; nearly all actives have a fitted effect of over 55% in size
Starred values were filed as active, the others as inactive; [ ] = dose if it differs, or a comment. Unless noted, the call rests on the fitted dose curve; in most records, active means well fitted curve in the direction sought with a large enough effect; inconclusive means small, poorly fitted or top-dose-only effect, or another doubt; inactive means no such curve, though single readings can be large; an effect the other way counts as inactive or inconclusive.

`CCCC(=O)Nc1cc(=O)n(C)c(=O)n1C` gave Tb PYK inh 1%, CHX counter -2, Shiga toxin inh 13, Giardia FBPA inh-1 -3%, RE007 growth inh -5% and LmPK inh 2%.
`COc1cccc(/C=C2\Oc3cc(OC(=O)N4CCOCC4)ccc3C2=O)c1` gave Tb PYK inh -3%, CHX counter 2, Shiga toxin inh 39, Giardia FBPA inh-1 4%, RE007 growth inh 12% and LmPK inh 0%.
For Cc1cccc(C)c1NC(=S)N(C)CCc1ccccn1 the results were Tb PYK inh -9%, CHX counter -3, Shiga toxin inh -7, Giardia FBPA inh-1 -10%, RE007 growth inh -12% and LmPK inh -4%.
Cc1ccc(NC(=O)c2sc(=S)n(-c3cc(C)ccc3F)c2N)cc1 was read as Tb PYK inh -26%, CHX counter 43, Shiga toxin inh 5, Giardia FBPA inh-1 18µM*, RE007 growth inh -15%, LmPK inh 4%, Giardia growth 14%, Mammal cell tox -8%, Giardia FBPA inh-2 -25%, Rabbit aldolase inconclusive and GAPDH counter -21%.
For COc1ccc(/C=N/N=C2/NC(=O)C(CC(=O)O)S2)cc1OS(=O)(=O)c1ccccc1 (configuration not stated) the results were Tb PYK inh -19%, CHX counter 6, Shiga toxin inh -22, Giardia FBPA inh-1 -1%, RE007 growth inh -9% and LmPK inh -5%.
For Cc1ccc2cc3cc(C(=O)N4CCN(c5ccc(Cl)cc5)CC4)oc3nc2c1 the results were Tb PYK inh 5%.
CC1(C)CC(=O)C(/C=N/n2cnc3ccccc3c2=O)=C(O)C1 was read as Tb PYK inh -7%, CHX counter 14*, Shiga toxin inh 5, Giardia FBPA inh-1 18µM*, RE007 growth inh -12%, LmPK inh -20%, Giardia growth 0%, Mammal cell tox -2%, Giardia FBPA inh-2 5%, Rabbit aldolase -1% and GAPDH counter 3%.
Screening Cc1c(C(=O)O)c(C(=O)O)nc2ccc(N3CCOCC3)cc12 returned CHX counter 7, Shiga toxin inh -6, Giardia FBPA inh-1 11µM*, LmPK inh 0%, Giardia growth 25%, Mammal cell tox 8%, Giardia FBPA inh-2 inconclusive, Rabbit aldolase -21% and GAPDH counter inconclusive.
CC1(C)CC(NC(=S)Nc2ccc(S(N)(=O)=O)cc2)CC(C)(C)N1 was read as Tb PYK inh -4%, CHX counter -8, Shiga toxin inh -12, Giardia FBPA inh-1 8.9µM*, RE007 growth inh 35%, LmPK inh -10%, Giardia growth 18%[38.3 µM], Mammal cell tox -2%, Giardia FBPA inh-2 -7%, Rabbit aldolase -4% and GAPDH counter -3%.
For C=CCN(C(C(=O)OC)C(C)C)S(=O)(=O)C=C (configuration not stated) the results were CHX counter -3, Shiga toxin inh -2 and Giardia FBPA inh-1 0%.
Screening O=C(Nc1cccc2c1C(=O)NC2=O)c1ccccc1[N+](=O)[O-] returned Tb PYK inh -6%, CHX counter -2, Shiga toxin inh -1, Giardia FBPA inh-1 3%, RE007 growth inh 2% and LmPK inh 7%.
`O=C(NCc1ccccc1F)C1CCCN(C(=O)Nc2ccccc2)C1` (configuration not stated) gave Tb PYK inh 6%, CHX counter 6, Shiga toxin inh 7, Giardia FBPA inh-1 -7%, RE007 growth inh 11% and LmPK inh 5%.
For COc1ccc(Br)cc1CNc1ccccc1 the results were Tb PYK inh -3%, CHX counter 1, Shiga toxin inh -6, Giardia FBPA inh-1 28µM*, RE007 growth inh 15%, LmPK inh -4%, Giardia growth inconclusive, Mammal cell tox -2%, Giardia FBPA inh-2 -5%, Rabbit aldolase -6% and GAPDH counter 0%.
COc1cc(NC(=O)CSc2nc3ncnc(N)c3[nH]2)c(C(=O)O)cc1OC was read as Tb PYK inh 8%, CHX counter -2, Shiga toxin inh 3, Giardia FBPA inh-1 11µM*, RE007 growth inh -12%, LmPK inh 2%, Giardia growth 6%, Mammal cell tox -14%, Giardia FBPA inh-2 -2%, Rabbit aldolase 2% and GAPDH counter 2%.
For O=C(NNC(=O)C12CC3CC(CC(C3)C1)C2)c1ccccn1 the results were Tb PYK inh -2%, CHX counter -3, Shiga toxin inh 15, Giardia FBPA inh-1 18µM*, RE007 growth inh inconclusive, LmPK inh -1%, Giardia growth inconclusive, Mammal cell tox 32µM*, Giardia FBPA inh-2 6%, Rabbit aldolase 0% and GAPDH counter -14%.
Screening COCCCn1c(=O)c2ccccc2n2c(=S)[nH]nc12 returned Tb PYK inh inconclusive, CHX counter -2, Shiga toxin inh 26, Giardia FBPA inh-1 7.1µM*, RE007 growth inh 2%, LmPK inh 9%, Giardia growth -21%[38.3 µM], Mammal cell tox -5%, Giardia FBPA inh-2 7%, Rabbit aldolase -2% and GAPDH counter -16%.
`CCC(C)[C@H](NC(=O)[C@@H]1Cc2ccccc2CN1)C(=O)NCc1ccc(OC)cc1` (some centres not stated) gave Tb PYK inh 7%, CHX counter 0, Shiga toxin inh -5, Giardia FBPA inh-1 14µM*, RE007 growth inh -19%, LmPK inh -5%, Giardia growth -30%, Mammal cell tox 14%, Giardia FBPA inh-2 8%, Rabbit aldolase 2% and GAPDH counter 11%.

From PubChem BioAssay
